From PubChem BioAssay (NCATS)
Inconclusive results are not listed. Values without a mark were called inactive. Calls come from the whole dose curve; as a rule, active = well fitted curve in the direction sought with a large enough effect; inconclusive = small, poorly fitted or top-dose-only effect, or another doubt; inactive = no such curve, though single readings can be large; an effect the other way counts as inactive or inconclusive.

molecular target: D(1A) dopamine receptor (Homo sapiens) (UniProt P21728); assay: HTS Assay for Allosteric Agonists of the Human D1 Dopamine Receptor: Primary Screen for Antagonists (AID 488983); conditions: D1 receptor cell assay, antagonist mode, qHTS titration; series mostly up to 41.8 µM; activity change, negative = inhibition: at the top concentration;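 note: calcium flux response to an EC80 dopamine challenge measured with no-wash dye; % is set by controls: 0 for no effect and ±100 for the full control effect; nearly all actives have a fitted effect of over 65% in size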
Outline: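 Kinetic fluorescence at 1 cycle/sec tracked intracellular calcium in force-coupled, tetracycline-inducible HEK293 T-REx D1 cells. Loss of response to an EC80 dopamine dose, given 180 s after compound, marked antagonists.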

D(1A) dopamine receptor (Homo sapiens), sequence (P21728 whole entry, looked up): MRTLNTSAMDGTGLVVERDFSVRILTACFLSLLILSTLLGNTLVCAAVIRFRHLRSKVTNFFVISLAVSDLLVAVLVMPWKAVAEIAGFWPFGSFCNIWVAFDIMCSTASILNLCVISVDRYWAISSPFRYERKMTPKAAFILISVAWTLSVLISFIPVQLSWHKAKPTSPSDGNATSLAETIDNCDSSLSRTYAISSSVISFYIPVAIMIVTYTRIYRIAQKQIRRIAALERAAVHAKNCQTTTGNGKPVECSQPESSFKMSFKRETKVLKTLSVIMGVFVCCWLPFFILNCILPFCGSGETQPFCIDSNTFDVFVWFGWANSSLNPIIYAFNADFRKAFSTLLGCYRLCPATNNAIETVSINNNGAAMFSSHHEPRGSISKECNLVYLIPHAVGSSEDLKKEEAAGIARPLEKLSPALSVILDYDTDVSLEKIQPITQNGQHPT

With `Nc1ncnc2c1nc(Br)n2C1OC2COP(=O)(O)O[C@@H]2C1O` (stereo not given in full) as the compound, how does the “activity change, negative = inhibition” value read?
The value was 7.69%.

Which “activity change, negative = inhibition” value does the source give for `Oc1ccc(/C=C/c2ccc(/C=C/c3ccc(O)cc3)c(Br)c2)cc1` here?
Its value is 24.3%.

Which “activity change, negative = inhibition” value does the source give for `CC(O)C(O)[C@H]1CNc2nc(N)[nH]c(=O)c2N1` (stereo not given in full) here?
The value was 6.32%.

With `O[Si](CCCN1CCCCC1)(c1ccc(F)cc1)C1CCCCC1` (stereo not given) as the compound, how does the “activity change, negative = inhibition” value read?
Its value is -11.7%.

For `CC(N)(Cc1ccc(O)c(O)c1)C(=O)O` (stereo not given), which “activity change, negative = inhibition” value is on record?
The value was -6.41%.

test system: not listed separately; assay: Validation screen for small molecules that induce genotoxicity in human embryonic kidney (HEK293T) cells expressing luciferase-tagged ELG1 (AID 493106); conditions: luminescence; series mostly up to 46.1 µM; activity change, positive = ELG1 induction: at the top concentration; note: 0% is about no effect
Outline: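 Cells were dispensed at 2,000 per well, then 23 nL compound or DMSO was pinned in. After 16 hr at 37 °C and 5% CO2, ONE-Glo reagent was added. Luciferase activity was measured following 30 min at room temperature.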

With `O=C1Nc2ccc(I)cc2/C1=C/c1cc(Br)c(O)c(Br)c1` as the compound, how does the “activity change, positive = ELG1 induction” value read?
The value was -6.74%.

With `O=S(=O)(c1cccc2c(Cl)cccc12)N1CCCNCC1` as the compound, how does the “activity change, positive = ELG1 induction” value read?
The value was -4.12%.

With `N#CC(C#N)=C(N)/C(C#N)=C/c1ccc(O)cc1` as the compound, how does the “activity change, positive = ELG1 induction” value read?
Its value is -1.38%.

With `CCCCCC(O)CCCC(=O)O` (stereo not given) as the compound, how does the “activity change, positive = ELG1 induction” value read?
Its value is -3.52%.

Which “activity change, positive = ELG1 induction” value does the source give for `Cn1c(=O)[nH]c2ncn(C)c2c1=O` here?
Its value is -6.35%.

With `CCCn1c(=O)c(C)cn2nc(N)nc12` as the compound, how does the “activity change, positive = ELG1 induction” value read?
Its value is 3.82%.

With `CCCCCCCCCC(=O)NC(CN1CCOCC1)[C@H](O)c1ccccc1` (stereo not given in full) as the compound, how does the “activity change, positive = ELG1 induction” value read?
The value was -6.71%.

For `Cc1cc(Cn2cnc3c2C[C@@H](C(=O)O)N(C(=O)C(c2ccccc2)c2ccccc2)C3)ccc1N`, which “activity change, positive = ELG1 induction” value is on record?
Its value is -2.86%.

Which “activity change, positive = ELG1 induction” value does the source give for `CN1CC(O)C(O)C(O)C1CO` (stereo not given) here?
Its value is -1.84%.

Which “activity change, positive = ELG1 induction” value does the source give for `NCCNS(=O)(=O)c1cccc2c(Cl)cccc12` here?
Its value is -8.13%.

For `CC#CCOC(=O)c1c(C)nc2sc3c(c2c1N)CCC(O)C3` (stereo not given), which “activity change, positive = ELG1 induction” value is on record?
The value was -1.66%.

For `Cc1nc2n(c(=O)c1CCN1CCC(c3noc4cc(F)ccc34)CC1)CCCC2O` (stereo not given), which “activity change, positive = ELG1 induction” value is on record?
Its value is -8.88%.

For `CC(=O)SC1CC2=CC(=O)CC[C@]2(C)C2CC[C@@]3(C)C(CC[C@@]34CCC(=O)O4)C12` (stereo not given in full), which “activity change, positive = ELG1 induction” value is on record?
The value was -22.4%.

For `N#CC(=C(\N)Sc1ccccc1N)/C(C#N)=C(/N)Sc1ccccc1N`, which “activity change, positive = ELG1 induction” value is on record?
Its value is -8.16%.

With `N[C@H](C(=O)O)[C@H](Cc1ccccc1)C(=O)O` as the compound, how does the “activity change, positive = ELG1 induction” value read?
The value was 2.86%.
